A selection: hits, their analogues and other compounds. The true share with any hit is near 6.7%.
KB-3-1 tox: KB-3-1 parental cell cytotoxicity. AID 1347075. Potency, µM (doses to about 46.1 µM), actives largely listed as cytotoxic. actives 1.4% (n = 400,000). KB-3-1 viability, CellTiter-Glo ATP luminescence, 72 h; further: nearly all actives have a fitted effect of over 60% in size
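Multi-concentration cytotoxicity screen in KB-3-1 cells grown in DMEM lacking phenol red with 10% FBS. After 72 h at 37 °C with compound, ATP-dependent luminescence was recorded.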
PINK1 modulator: PINK1 expression modulation; actives 0.2% (n = 410,000); AID 624263; Potency, µM (top dose mostly 76.6 µM), actives largely listed as activators; PINK1 immunofluorescence, high-content cytometry, 24 h; active means well fitted activation curve with a large enough effect; inconclusive means small, poorly fitted or top-dose-only effect; cell line not stated here; further: nearly all actives have a fitted effect of over 65% in size
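Stable cell line, 250 cells/well, 12 h attachment; compounds pinned at 5 concentrations, 24 h; CCCP control. Fixed with nuclear dye, primary antibodies 12 h at 10 degrees C, secondary plus cell stain; laser-scanning cytometer read.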
MCF10A rerep: DNA re-replication induction in MCF 10a cells; MCF 10A DNA re-replication, Hoechst nuclear intensity, 48 h; Potency, µM (series often up to 46.1 µM), hits mostly activators; actives 2.9% (n = 350,000); AID 624296; further: nearly all actives have a fitted effect of over 50% in size
KB-V1 cytotox: kills drug-selected multidrug resistant KB-V1 cells; AID 1347076; actives 3.4% (n = 400,000); KB-V1 MDR cells viability, CellTiter-Glo, 72 h; Potency, µM (top dose mostly 46.1 µM), hits mostly cytotoxic; further: nearly all actives have a fitted effect of over 60% in size
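Following 72 h at 37 degrees C with compound, KB-V1 cell viability was read by CellTiter-Glo luminescence, medium being phenol-red-free DMEM plus 10% FBS; concentration-response parameters came from normalized, curve-fitted qHTS data.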
SW480 rereplic: inducers of DNA re-replication in SW480 colon cancer cells; SW480 DNA re-replication, Hoechst DNA content imaging, 48 h; Potency, µM (highest dose often 46.1 µM), actives largely listed as activators; actives 1.8% (n = 340,000); AID 624297; further: nearly all actives have a fitted effect of over 55% in size
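Hoechst fluorescence of nuclei (405 nm excitation, 500-530 nm emission) measured by plate-scanning imager after 48 hr compound exposure at 37 C; re-replication scored as increased number of nuclei with elevated intensity.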
Hits are given with their value. Unless noted, the call rests on the fitted dose curve; in most records, active means well fitted curve in the direction sought with a large enough effect; inconclusive means small, poorly fitted or top-dose-only effect, or another doubt; inactive means no such curve, though single readings can be large; an effect the other way counts as inactive or inconclusive.

Results for Cc1ccc(Nc2nc(NCC3CCCO3)nc(N)c2[N+](=O)[O-])cc1 (configuration not stated) ?
KB-3-1 tox: inactive; PINK1 modulator: inactive; MCF10A rerep: inactive; KB-V1 cytotox: 20.6µM; SW480 rereplic: inactive

What do the screens show for `CCSc1nnc(NC(=O)c2nc(S(=O)(=O)Cc3ccc(F)cc3)ncc2Cl)s1`?
KB-3-1 tox: inconclusive; PINK1 modulator: inactive; MCF10A rerep: inactive; KB-V1 cytotox: inactive; SW480 rereplic: inconclusive

How did CCOP(=O)(OCC)c1nc(-c2cccc3ccccc23)oc1NCc1ccc(OC)cc1 do in these assays?
KB-3-1 tox: inactive; PINK1 modulator: inactive; MCF10A rerep: inconclusive; KB-V1 cytotox: inactive; SW480 rereplic: 18µM

What do the screens show for `O=C(Cc1cccs1)Nc1nc2c(s1)CCCC2`?
KB-3-1 tox: inconclusive; PINK1 modulator: inactive; MCF10A rerep: inconclusive; KB-V1 cytotox: 12µM; SW480 rereplic: inactive

How did CCC(=O)N1CCN(c2ccc(Cl)cc2NC(=O)Cc2ccc(Cl)cc2)CC1 do in these assays?
KB-3-1 tox: inactive; PINK1 modulator: inactive; MCF10A rerep: inactive; KB-V1 cytotox: 3.7µM; SW480 rereplic: inactive

What do the screens show for `CC[N+]1(CC(=O)c2ccc(I)cc2)CCCCC1`?
KB-3-1 tox: inactive; KB-V1 cytotox: inactive

How did CN(C)c1ccc(Nc2ncnc3c2c(-c2ccccc2)cn3-c2cccc(Cl)c2)cc1 do in these assays?
KB-3-1 tox: inactive; PINK1 modulator: inactive; KB-V1 cytotox: inactive

Results for Cc1cccc(CNc2ncnc3ccc(-c4ccoc4)cc23)c1 ?
KB-3-1 tox: inactive; PINK1 modulator: inactive; MCF10A rerep: 2.6µM; KB-V1 cytotox: inactive; SW480 rereplic: inactive

Results for CCCCOC(=O)c1ccc(NC(=O)c2cc3c(=O)n4cccc(C)c4nc3s2)cc1 ?
KB-3-1 tox: inactive; PINK1 modulator: inactive; KB-V1 cytotox: inactive

What do the screens show for `CCOC(=O)N1CCN(C(=O)CN(c2ccc(C)cc2C)S(=O)(=O)c2ccccc2)CC1`?
KB-3-1 tox: inactive; PINK1 modulator: inconclusive; KB-V1 cytotox: inactive

Results for CC(=O)Nc1c(-c2cc(=O)oc3cc(C)ccc23)oc2ccccc12 ?
KB-3-1 tox: inactive; PINK1 modulator: inactive; MCF10A rerep: inactive; KB-V1 cytotox: inactive; SW480 rereplic: inactive

What do the screens show for `CSc1ccc(-c2nnn(CC(=O)Nc3sc4c(c3C#N)CCC(C(C)(C)C)C4)n2)cc1` (configuration not stated)?
KB-3-1 tox: inactive; PINK1 modulator: inactive; KB-V1 cytotox: inactive

Results for COc1ccc(N=C2NC(=O)/C(=C\c3ccco3)S2)cc1 ?
KB-3-1 tox: inactive; PINK1 modulator: inconclusive; MCF10A rerep: inconclusive; KB-V1 cytotox: inactive; SW480 rereplic: inactive

Results for CCC(=O)N1CCc2cc(S(=O)(=O)CCC(=O)NCc3ccco3)ccc21 ?
KB-3-1 tox: inconclusive; PINK1 modulator: inactive; MCF10A rerep: 8.2µM; KB-V1 cytotox: inactive; SW480 rereplic: inconclusive

What do the screens show for `COC(=O)c1sccc1NC(=O)Cn1nnc(-c2ccc(C)cc2)n1`?
KB-3-1 tox: inactive; PINK1 modulator: inactive; MCF10A rerep: inactive; KB-V1 cytotox: 20.6µM; SW480 rereplic: inactive

Results for COc1ccc(N2CC(NC(=O)C3CCCCC3)CC2=O)cc1 (configuration not stated) ?
PINK1 modulator: inactive

How did CSc1ccc(Cn2c(C)c(C(=O)NCc3cccc(Cl)c3)sc2=O)cc1 do in these assays?
KB-3-1 tox: inactive; PINK1 modulator: inactive; KB-V1 cytotox: 9.2µM

How did COc1ccc(CN2CCN(C(C)=O)CC2)cc1OC1CCN(C(=O)c2ccc3[nH]c(C)c(C)c3c2)CC1 do in these assays?
PINK1 modulator: inactive

Results for O=C(N/N=C/c1cc(Br)c(Br)o1)c1ccc2c(c1)OCCO2 ?
KB-3-1 tox: inactive; PINK1 modulator: inactive; MCF10A rerep: 13µM; KB-V1 cytotox: inconclusive; SW480 rereplic: inactive

Results for C=CCNC(=O)c1onc(CCl)c1C(=O)OC ?
KB-3-1 tox: inconclusive; PINK1 modulator: inactive; MCF10A rerep: 18µM; KB-V1 cytotox: inconclusive; SW480 rereplic: inconclusive

What do the screens show for `COc1ccc(NC(=S)N2CCC3CC2c2c(Cl)cccc23)c(OC)c1` (configuration not stated)?
KB-3-1 tox: inconclusive; PINK1 modulator: inactive; KB-V1 cytotox: inactive

Source: PubChem (National Center for Advancing Translational Sciences (NCATS))
